The values below come from PubChem BioAssay (NCATS).

For assay [1], the system named is Nanoluciferase (engineered Oplophorus gracilirostris luciferase). The assay can be described thus: Primary Nanoluciferase (NLuc) qHTS assay for identification of artifact compounds. (AID 1845222).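 Further: NLuc secreted into diluted conditioned medium of S16 cells; series mostly up to about 54 µM; 0% = DMSO and -100% = no enzyme.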 The procedure, abridged:
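S16 cell supernatant NLuc, 1:55; cpds qHTS; 15 min RT dark; Nano-Glo substrate 1:100, 5 min; luminescence; Hill fit of % inhibition.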
For orientation: In qHTS, concentration-response curves come from the screen itself.

A short description of assay [2]: Primary redox qHTS assay for identification of artifact compounds. (AID 1845223).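 Further: 0% = DMSO and 100% = reference compound.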 The procedure, abridged: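 Redox-cycling detection via DTT (250 uM final) oxidation coupled to Amplex Red (25 uM)/HRP (250 mU/mL) in HBSS. 15 min preincubation plus 30 min after DTT, room temperature. Ex/Em 525/598 nm; 4-parameter Hill fit against DMSO and 10 uM DA3003.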

Structures are written as SMILES. A number with no mark means an inactive call. Inconclusive results are not listed. The source made the active and inactive calls. The call rests on the fitted dose curve; in most records, active means well fitted curve in the direction sought with a large enough effect; inconclusive means small, poorly fitted or top-dose-only effect, or another doubt; inactive means no such curve, though single readings can be large; an effect the other way counts as inactive or inconclusive.

For the molecule `C=C(COC(=O)C(C)C)C1Oc2cc(C(C)=O)ccc2C1OC(=O)C(C)C` (configuration not stated), the Potency result in assay [1] and in assay [2] was “inactive” throughout.
With `O=C(OC[C@H]1O[C@H](O[C@H]2CO[C@H](CO)[C@@H](O)[C@@H]2O)[C@H](O)[C@@H](O)[C@H]1O)c1ccccc1`, the Potency result in assay [1] and in assay [2] was “inactive” throughout.
With `COc1ccc(-n2[nH]c3c(cnc4ccccc43)c2=O)cc1`, the Potency entry in assay [1] and in assay [2] was “inactive” each time.
Consider `CC1=C2C(=O)C=C(CO)C2[C@H]2OC(=O)[C@H](C)[C@@H]2[C@@H](OC(=O)Cc2ccc(O)cc2)C1` (some centres not stated), for which the Potency result in assay [1] and in assay [2] was “inactive” each time.
Turning to `Fc1ccccc1-c1nc2ccn(Cc3ccc(-c4ccc(C(F)(F)F)cc4C(F)(F)F)nn3)cc-2n1`, the Potency result in assay [1] and in assay [2] was “inactive” in each case.
As for `CC1(C)CCC2(C(=O)O)CCC3(C)C(=CCC4C5(C)CCC(O)C(C)(CO)C5C(O)CC43C)C2C1` (configuration not stated), the Potency entry in assay [1] and in assay [2] was “inactive” each time.
As to `O=C(c1ccc(Cl)c([N+](=O)[O-])c1)N1CCN(c2ccccc2F)CC1`, the Potency entry in assay [1] and in assay [2] was “inactive” in each case.
On to `CNC(C)C(=O)NC(C(=O)N1CCCC1C(=O)Nc1cccc2ncccc12)C(C)C` (configuration not stated), for which the Potency result in assay [1] and in assay [2] was “inactive” throughout.
For `CC(=O)OC[C@@]12C(=O)C[C@@H](C)[C@]3(C[C@@H](c4ccoc4)OC3=O)[C@H]1CC[C@H](OC(C)=O)[C@]21CO1`, the Potency result in assay [1] and in assay [2] was “inactive” each time.
Turning to `CC1CCC2C(C)(C)C(O)C(O)CC2(C)C12Cc1c(O)cc(CO)c(C=O)c1O2` (configuration not stated), the Potency result in assay [1] and in assay [2] was “inactive” each time.
As to `CC1=C[C@H](O)[C@H]2C(C)(C)CCC[C@]2(C)[C@@]1(O)CO`, the Potency entry in assay [1] and in assay [2] was “inactive” throughout.
As for `COc1cc(O)cc(C)c1C(=O)O[C@H]1[C@@H](O)[C@@H](n2ccc(=O)[nH]c2=O)O[C@@H]1CO`, the Potency result in assay [1] and in assay [2] was “inactive” each time.
On to `CC1(C)CC2C3=CCC4[C@@]5(C)CC[C@H](OC6OCC(O)C(OC7OC(CO)C(O)C(O)C7O)C6O)C(C)(C)C5CC[C@@]4(C)[C@]3(C)C[C@H](O)[C@@]2(CO)[C@H](OC(=O)c2ccccc2)C1` (some centres not stated), for which the activity, negative = inhibition in assay [1] is -2.24% [at 11.6 µM]. For the same molecule, in assay [2], the redox activity (% of DA3003) was -2.38% [at 11.5 µM].
Turning to `Cc1ccccc1-n1nc(-c2c(-c3ccc(F)cc3)nn3c2NC[C@@H](CO)C3)ccc1=O`, the Potency entry in assay [1] and in assay [2] was “inactive” in each case.
`COC1OC(OC)C(O)(CCC2(C)C(C)CCC3(C)C2CC(O)C(O)C32CO2)C1O` (configuration not stated): the Potency entry in assay [1] and in assay [2] was “inactive” each time.
Regarding `O=C(NCCN1CCCC1)c1cc(-c2ccc(CN3CCOCC3)cc2)nc2ccc(F)cc12`, the Potency result in assay [1] and in assay [2] was “inactive” throughout.
In the case of `NC(=O)c1ccc(F)c2c1C[C@@H](N(C1CCC1)C1CCC1)CO2`, the Potency result in assay [1] and in assay [2] was “inactive” throughout.
For `COc1cc(O)cc2c1C(=O)OC(C)CCCCCCC2` (configuration not stated), the Potency entry in assay [1] and in assay [2] was “inactive” in each case.
For `CC1CC(O)/C=C/C(O)/C=C\C(=O)O1` (configuration not stated), the Potency entry in assay [1] and in assay [2] was “inactive” in each case.
Consider `N#Cc1cc(-c2n[nH]c(-c3ccncc3)n2)ccn1`, for which the Potency result in assay [1] and in assay [2] was “inactive” throughout.
Regarding `O=C(O)c1ccc(NC(=O)[C@H](CC2CCCC2)n2cnc(C(F)(F)F)c2)nc1`, the Potency result in assay [1] and in assay [2] was “inactive” in each case.
As to `CC(C)=CCC[C@](C)(O[C@@H]1O[C@H](CO)[C@@H](O)[C@H](O)[C@H]1O)[C@H]1CC[C@]2(C)[C@@H]1[C@H](O)CC1[C@@]3(C)CC[C@H](O)C(C)(C)C3[C@@H](O[C@@H]3O[C@H](CO)[C@@H](O)[C@H](O)[C@H]3O[C@@H]3O[C@@H](C)[C@H](O)[C@@H](O)[C@H]3O)C[C@]12C` (some centres not stated), the activity, negative = inhibition in assay [1] is 4.23% [at 11.6 µM]. The redox activity (% of DA3003) in assay [2] was 5.49% [at 11.5 µM].
On to `Cc1occc(=O)c1O[C@@H]1O[C@H](CO)[C@@H](O)[C@H](O)[C@H]1O`, for which the Potency result in assay [1] and in assay [2] was “inactive” throughout.
Take `CC12CC(c3ccoc3)OC(=O)C1CCC1(C)C2CCC(O)C1(C)O` (configuration not stated): the Potency result in assay [1] and in assay [2] was “inactive” throughout.
As for `COC(=O)C1=COC(OC2OC(CO)C(O)C(O)C2O)C2C(C)C(OC(C)=O)C(OC(=O)c3ccccc3)C12` (configuration not stated), the Potency result in assay [1] and in assay [2] was “inactive” throughout.
`CC1(C)CC2C(O)C3=C(CC(C)(O)C2C1)C(=O)OC3` (configuration not stated): the Potency entry in assay [1] and in assay [2] was “inactive” each time.
As to `C=C1CCC2C(C)(C(=O)OC)CCCC2(C)C1CCC1=CCOC1=O` (configuration not stated), the Potency result in assay [1] and in assay [2] was “inactive” each time.
In the case of `C=C(C(=O)OC)[C@]12O[C@@](C)(CC[C@@]3(O)/C(=C\C)C(=O)O[C@]3(C)C[C@@H]1OC(=O)C(CO)CN1CCCC1C(=O)O)CC2=O` (some centres not stated), the Potency result in assay [1] and in assay [2] was “inactive” each time.
In the case of `O=C(O)c1ccncc1Nc1nn(CCN2CCC(F)(F)CC2)c2ccc(F)cc12`, the Potency result in assay [1] and in assay [2] was “inactive” in each case.
For the molecule `COc1ccc(CCc2nc3cc(-c4c(C)noc4C)ccc3n2C[C@H](C)N2CCOCC2)cc1Cl`, the Potency result in assay [1] and in assay [2] was “inactive” throughout.
Take `CC1C2=CC(=O)OC2(O)CC2C1CCC1C(C)(C)CCC(O)C21C` (configuration not stated): the Potency result in assay [1] and in assay [2] was “inactive” in each case.
